Data as given in PubChem BioAssay AID1508600 (Functional Genomics Laboratory (NCATS/FGL), 2020).
About 3,700 (7%) of roughly 53,000 sequences were called active. This is one part of a sample in which actives are shown more often than they occur.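 The calls were made as follows: active = gene knockdowns whose robust z-score for IL-1 alpha signal is at least 2 or at most -2, so actives lie on both sides; inactive = the rest.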

Assay: Components of the Cytosolic LPS Sensing Pathway: Gene Identification via Genome-wide siRNA Screen;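 also: robust z of the log signal after scaling to non-targeting control siRNA wells of the plate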
Settings: RAW264.7 macrophages, IL-1a HTRF, actives lie on both sides, screened at 100 nM (by protocol), cells primed 5 h with Pam3CSK4 first
Method in brief: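 Read-out: IL-1a HTRF on supernatant, divided by plate negative-control median ×100, log-transformed and converted to robust z-score. Cells were RAW264.7 given 100 nM siRNA, Pam3CSK4-primed 5 hours, then LipidA-transfected 24 hour.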

Row | Sequence | z-score
1 | GGAGAUCACCUACGACAUGTT against Lgals8 | 0.446 (inactive)
2 | CGGGCUACCAUUAUGGUGATT against Atp6ap2 | 0.382 (inactive)
3 | GGAAUUGAAACCUGAUGUUTT against Srfbp1 | 0.239 (inactive)
4 | GAUAUAAAGCCUUCAACACTT against Olfr912 | -1.48 (inactive)
5 | CCUAAAAGUGCCUUACUAATT against Ftdc2 | 0.679 (inactive)
6 | GGAUCAAGGAGGAUUUCAATT against Tprg | 2.38 (active)
7 | GGGAAACAAACAGAAGAACTT against Cfap65 | -1.2 (inactive)
8 | GGAAAUGACCUACGAAGAATT against Pfkfb4 | -1.26 (inactive)
9 | CCUCGUUCCUUUGAAAUCATT against Gfi1 | 0.255 (inactive)
10 | GGUUCUGCUGGACAACUUUTT against Cyp46a1 | -0.377 (inactive)
11 | GGAGAAGAAAAAGCGGUACTT against Plxnb2 | 2.71 (active)
12 | GGCCAAAUGGAAUAAGAAGTT against Wdr59 | 0.774 (inactive)
13 | CCAAAGAUACCAUUUUGCATT against Lypd8 | 0.599 (inactive)
14 | UGAAAAGAGCAAUGAAGAATT against Olfr177 | -0.36 (inactive)
15 | UGCAAUCCGGAUCAAACGUTT against Cebpb | -2.03 (active)
16 | GGUUGCUCAGAUUCAGAAUTT against Isy1 | -1.53 (inactive)
17 | GUAUGUUCAUAUGGUUUUCTT against Swi5 | 2.33 (active)
18 | GCAAGUGUUAGAACACAAGTT against Cish | 0.823 (inactive)
19 | GGAGGUUUUCCGAAGUAUUTT against Pnpt1 | 1.2 (inactive)
20 | GGAAAUAAUGACCAAGUACTT against Grk5 | -1.32 (inactive)
21 | GGACCUUGAGAUAUCUUUUTT against D130020L05Rik | -0.361 (inactive)
22 | GGGUGGUGGCAUUAAACUUTT against Stk36 | 1.75 (inactive)

Row | Sequence | z-score
23 | CGUAGCUGUAAUUCUUCAGTT against Pcdhgb2 | 2.02 (active)
24 | GGAAAACACCUACCUGUGGTT against Slc25a3 | -1.48 (inactive)
25 | GGUCAAAAGUUCUGGACAGTT against Spin4 | 5.6 (active)
26 | GGGCCUCAUCUUUGUGGUATT against Arf5 | 0.359 (inactive)
27 | GGUUUUAGAAUUCUGGACGTT against Plppr2 | 0.243 (inactive)
28 | GGCCCGUCACAUGAAGAAGTT against Ip6k3 | 0.238 (inactive)
29 | GGUCUUGCUGUUCGAAGAATT against Gsx1 | 0.417 (inactive)
30 | GCAGUUCUGGUUCUGUCUGTT against Nudcd3 | -0.203 (inactive)
31 | GGUUCUGGAUUUCUGUUUUTT against Phf24 | -1.38 (inactive)
32 | GGUUCAGAUGUCUGAUAAATT against Mrm3 | 1.43 (inactive)
33 | GGCAAUUCAAACAAUGCAGTT against Orm1 | -1.41 (inactive)
34 | GCUCAUCGAGCCUGUACACTT against Med26 | -0.296 (inactive)
35 | CGUGUGAAGCAGUUAUGAUTT against Pbx3 | 1.02 (inactive)
36 | GCCGUAAGCUAGGAUCUGGTT against 1700065D16Rik | 0.787 (inactive)
37 | GGAAGAGUGUUUAAACUAUTT against Kbtbd8 | -0.591 (inactive)
38 | GGACCAGCUAAAUAUUAGUTT against Rgs2 | -0.315 (inactive)
39 | GCUGCCAUUUCGCCAAUCUTT against Mfap4 | -2.65 (active)
40 | AGAAGAUACCGAUCAAGCGTT against Nsmce3 | 0.049 (inactive)
41 | GGUGCGCUUCUAUGUUCCUTT against Ssrp1 | 2.38 (active)
42 | GCUCCUUGGGCGAUUUCAGTT against Aggf1 | 0.265 (inactive)
43 | CCAGUAAGUUGCAUUCGAATT against Defb8 | 0.675 (inactive)
44 | GGACUGAAGUGAAAUAAAUTT against Trav13-5 | -0.949 (inactive)

Row | Sequence | z-score
45 | CGUGUUCUAUGAUGGUAAUTT against Selenoo | -0.197 (inactive)
46 | GGGAGAAAAAGGCAUUUUUTT against Them5 | 0.46 (inactive)
47 | GGUCAUUGGUAGGUCCACUTT against Rusc2 | 0.338 (inactive)
48 | GGUUUCUUGCCAAGAAAUUTT against Asic5 | -0.359 (inactive)
49 | GGAGAACAAGGCAAAAGAATT against Mindy4 | -0.945 (inactive)
50 | GCCCAUCAGAUGGCAAGAUTT against Pisd | 1.09 (inactive)
51 | GGUCUUUGAUCUACGAAUGTT against Rhobtb2 | 0.825 (inactive)
52 | GGAAAUGAGCCAGGAUGGUTT against Cdca4 | 0.0601 (inactive)
53 | GCCUUUAAUACAUAGGCUUTT against Cxcl9 | -0.381 (inactive)
54 | GGAUUUUUCCAUAAAAACCTT against B3galnt1 | 1.04 (inactive)
55 | GGCCAGAAUAUCAUCGUCATT against Rbks | -0.163 (inactive)
56 | GCAGUGAAGUCCAAGUUAGTT against Pold3 | -0.456 (inactive)
57 | GCAACAUAUGUUCAAGAUCTT against Ccdc163 | 0.53 (inactive)
58 | GCCGGCAGUAAAGAUUCAUTT against Cog2 | 0.938 (inactive)
59 | GGAGAUCCGAGUGAGGAAUTT against Eif3b | 2.91 (active)
60 | GCUCUGCUAUCGUGAUCUGTT against Kctd13 | 1.68 (inactive)
61 | GCAACCAUCGUAGCAGAUCTT against Aaas | 1.54 (inactive)
62 | GACCUUCCAGGUCAAGUUGTT against Plcg1 | 2.56 (active)
63 | GCAUCGUGCAGAAUUUUGCTT against Ephb1 | -1.04 (inactive)
64 | CCAAGCUAGUCCUCAAGCUTT against Snapc2 | -1.16 (inactive)
65 | CCUCAUGCAGUUAAAUAUGTT against Kera | -1.56 (inactive)
66 | GGAACAAGCAAGUCAAACATT against Olfr770 | 2.24 (active)

Row | Sequence | z-score
67 | GGAACACCUACAGUAUAAATT against Cdc123 | -0.39 (inactive)
68 | GGUGACAACACUUGUCAACTT against Ctnna2 | -0.551 (inactive)
69 | GGUAAUCGUGUAUUCAUAUTT against Dph5 | -0.327 (inactive)
70 | CGCCUUAUAAUAUACCUAUTT against Clmp | 1.12 (inactive)
71 | GGAGCAGUCUCCUUUUUGUTT against Pcnp | 2.14 (active)
72 | GGAACCUGAAAAUGUAUGUTT against Cxcl10 | 0.988 (inactive)
73 | GGGUAGGGCAGUCUACUUATT against F2r | -0.407 (inactive)
74 | CCUAGUCUAGCUGACUUGCTT against Eppin | 1.41 (inactive)
75 | GGUCAUGAACCUCAUCAUCTT against Nckap1l | -0.552 (inactive)
76 | GGAAAUUAGUGCUGGGCGUTT against Erbb3 | 0.424 (inactive)
77 | GGACAACCUUUACUUCUCUTT against Rhox9 | -2.78 (active)
78 | GGAAUACGAAGAGAUUAUATT against Zw10 | 0.65 (inactive)
79 | GGCAAUUACCCACCCUGUUTT against Mfsd6 | -2.57 (active)
80 | GCGAUUGUGCUUUUGAGCCTT against Tanc2 | 1.97 (inactive)
81 | GCACGGCCCUACUUUAUAGTT against Trim33 | -1.43 (inactive)
82 | GGCAACACUGUGGCUAAGUTT against Ankrd13d | 2.74 (active)
83 | CGUUACGUAAAUCUUGUGATT against Sstr2 | 0.227 (inactive)
84 | GGCAUCUUCAUGUACUUGCTT against Olfr1445 | 1.5 (inactive)
85 | GCAUUUCGUCAGGGCAAAATT against Fuca1 | -0.515 (inactive)
86 | GGAUGUCACUCUUGCAUUGTT against Olfr948 | 0.75 (inactive)
87 | GGUGCAACACUCUCUAUUUTT against Afap1l1 | 0.963 (inactive)
88 | GCCCAUUAAUGCGUAUUUUTT against Mettl2 | 1.22 (inactive)

Row | Sequence | z-score
89 | GGGCUACUAUUCAUUGAUCTT against 4930550L24Rik | 1.94 (inactive)
90 | GGAAGACUUUGGCUUUGAATT against Tfpt | -0.165 (inactive)
91 | GCCCAGUACUCCGCUUACATT against Bhlhe23 | -2.03 (active)
92 | GCCGGGAGAAAUAAAUGGUTT against Mif | -0.654 (inactive)
93 | GGAGAAUGGUUCAUAUCUGTT against Trmt44 | -0.849 (inactive)
94 | GGAUUAUCCUGGCUUGUUGTT against Rdh12 | -0.962 (inactive)
95 | CGGCACCUAUGAGUCUUACTT against Cyp4x1 | 2.13 (active)
96 | GGAGUUAAAACCAUCGUGATT against D16Ertd472e | 0.725 (inactive)
97 | GGUUGUUCACUAGGUCACUTT against Creg2 | 0.591 (inactive)
98 | GUUUGUGCUGUUAGGUUUUTT against Olfr1347 | 2.46 (active)
99 | GGCUUCUUAUUGAUGUUGGTT against Asb13 | -0.166 (inactive)
100 | GGUCCGGUCUCAGACUUCATT against Ift27 | 1.16 (inactive)
101 | GGGUGAUUUCUACCUUCAATT against D630003M21Rik | -0.496 (inactive)
102 | GGAAUGUUACAUUUCAGUUTT against Adam1a | 2.15 (active)
103 | GCAUUUCAAUCGCACGUUUTT against Gal3st2 | -0.893 (inactive)
104 | CCCACCUUACAUAUAUUGATT against Srr | 0.25 (inactive)
105 | GGGAACUUUAGCUUAAAUUTT against Lypd6 | 0.135 (inactive)
106 | GCCAUCAUCUUUGUUUAGUTT against Gm4952 | -0.684 (inactive)
107 | GGAAAAGUUAGCGUGUAAUTT against Prkcz | -1.66 (inactive)
